PubChem BioAssay AID2761 (The Scripps Research Institute Molecular Screening Center, 2010)
Some of the results follow. Unmarked numbers belong to inactive results. Active and inactive are the calls of the source. Cut-off read from the data, not from the text of the source: active = inhibition above about 38%; inactive = the rest.

Molecular target: Serine protease Rv3671c (Mycobacterium tuberculosis (strain ATCC 25618 / H37Rv)) (UniProt P9WHR9)
Experiment: M. tuberculosis Rv3671c protease inhibition confirmation – biochemical, fluorescence polarization, M. tuberculosis H37Rv (AID 2761)
Settings: at 5.96 µM; active compounds read high

Serine protease Rv3671c (Mycobacterium tuberculosis (strain ATCC 25618 / H37Rv)), sequence (P9WHR9 whole entry, looked up): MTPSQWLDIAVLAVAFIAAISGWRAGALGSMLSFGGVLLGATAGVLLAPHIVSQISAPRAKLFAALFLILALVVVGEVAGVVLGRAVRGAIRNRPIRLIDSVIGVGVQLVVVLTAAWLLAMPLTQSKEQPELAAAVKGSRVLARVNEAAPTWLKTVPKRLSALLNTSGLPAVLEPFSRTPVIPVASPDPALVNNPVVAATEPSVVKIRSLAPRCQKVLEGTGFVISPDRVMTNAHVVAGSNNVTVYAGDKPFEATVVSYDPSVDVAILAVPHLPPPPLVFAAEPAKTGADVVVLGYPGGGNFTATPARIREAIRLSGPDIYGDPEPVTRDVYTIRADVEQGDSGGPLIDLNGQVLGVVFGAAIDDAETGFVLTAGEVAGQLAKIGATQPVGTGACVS

Compound: COCCOC(=O)c1sc(=S)n(CCOC)c1N
- inhibition: 28.9%

Compound: c1ccc2[nH]c(-c3nc4ccccc4[nH]3)nc2c1
- inhibition: 66.6% (active)
